Activity calls are given as the source filed them.
How the values were obtained:
[1] = tested on: Plasmodium falciparum Sir2 (PF13_0152, Sir2A); test: pfSir2 binders on small-molecule microarrays, primary screen, biochemical, small-molecule microarray, 635 nm fluorescence (AID 1098); conditions: small-molecule microarray binding, fluorescence 635 nm; higher = more signal;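 note: score merges spot fluorescence intensity with its signal-to-noise ratio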
[2] = small-molecule microarray binders of probe aDKK1, primary screen, biochemical, biotinylated probe, 635/667 nm fluorescence (AID 1099); conditions: higher = more signal;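 note: score merges 667nm spot fluorescence with signal to noise across triplicate slides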
[3] = small-molecule microarray binders of probe aCHRDL2, primary screen, biochemical, biotinylated probe, 635/667 nm fluorescence (AID 1100); conditions: higher = more signal
[4] = splicing luciferase reporter signal modulators, primary screen, spliceosome inhibition project, cell-based, HEK293, splice +/- reporter (AID 1101); conditions: luminescence, 24 h, higher = more signal, called active from +8 up or from −8 down;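 note: HEK293 cells carrying a splicing-competent luciferase reporter gene; test concentration not given here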
[5] = biological target: Fibroblast growth factor 10 (Homo sapiens) (UniProt O15520); test: FGF10 binders on small-molecule microarrays, primary screen, biochemical, small-molecule microarray, 635 nm fluorescence (AID 1102); conditions: FGF10 binding, fluorescence 635 nm, higher = more signal
Sequence of Fibroblast growth factor 10 (Homo sapiens) (O15520 whole entry, looked up): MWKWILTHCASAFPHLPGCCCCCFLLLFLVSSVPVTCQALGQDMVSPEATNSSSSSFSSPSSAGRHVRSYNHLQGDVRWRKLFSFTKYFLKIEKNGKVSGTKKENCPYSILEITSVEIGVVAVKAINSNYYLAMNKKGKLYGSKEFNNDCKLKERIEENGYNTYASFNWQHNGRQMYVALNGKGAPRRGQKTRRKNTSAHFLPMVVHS

[6] = tested on: glycogen synthase kinase-3 (GSK3A per assay name; protocol says GSK3B); test: GSK3 binders on small-molecule microarrays, primary screen, biochemical, small-molecule microarray, 635 nm fluorescence, GSK3A (AID 1103); conditions: small-molecule microarray binding, fluorescence 635 nm; higher = more signal; note: the record names both GSK3A and GSK3B
[7] = biological target: Epidermal growth factor receptor (Homo sapiens) (UniProt P00533); test: EGFR binders on small-molecule microarrays, primary screen, biochemical, small-molecule microarray, 635 nm fluorescence (AID 1104); conditions: EGFR binding, higher = more signal;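 note: score merges 667 nm emission intensity with spot signal to noise over triplicate slides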
Sequence of Epidermal growth factor receptor (Homo sapiens) (P00533 whole entry, looked up): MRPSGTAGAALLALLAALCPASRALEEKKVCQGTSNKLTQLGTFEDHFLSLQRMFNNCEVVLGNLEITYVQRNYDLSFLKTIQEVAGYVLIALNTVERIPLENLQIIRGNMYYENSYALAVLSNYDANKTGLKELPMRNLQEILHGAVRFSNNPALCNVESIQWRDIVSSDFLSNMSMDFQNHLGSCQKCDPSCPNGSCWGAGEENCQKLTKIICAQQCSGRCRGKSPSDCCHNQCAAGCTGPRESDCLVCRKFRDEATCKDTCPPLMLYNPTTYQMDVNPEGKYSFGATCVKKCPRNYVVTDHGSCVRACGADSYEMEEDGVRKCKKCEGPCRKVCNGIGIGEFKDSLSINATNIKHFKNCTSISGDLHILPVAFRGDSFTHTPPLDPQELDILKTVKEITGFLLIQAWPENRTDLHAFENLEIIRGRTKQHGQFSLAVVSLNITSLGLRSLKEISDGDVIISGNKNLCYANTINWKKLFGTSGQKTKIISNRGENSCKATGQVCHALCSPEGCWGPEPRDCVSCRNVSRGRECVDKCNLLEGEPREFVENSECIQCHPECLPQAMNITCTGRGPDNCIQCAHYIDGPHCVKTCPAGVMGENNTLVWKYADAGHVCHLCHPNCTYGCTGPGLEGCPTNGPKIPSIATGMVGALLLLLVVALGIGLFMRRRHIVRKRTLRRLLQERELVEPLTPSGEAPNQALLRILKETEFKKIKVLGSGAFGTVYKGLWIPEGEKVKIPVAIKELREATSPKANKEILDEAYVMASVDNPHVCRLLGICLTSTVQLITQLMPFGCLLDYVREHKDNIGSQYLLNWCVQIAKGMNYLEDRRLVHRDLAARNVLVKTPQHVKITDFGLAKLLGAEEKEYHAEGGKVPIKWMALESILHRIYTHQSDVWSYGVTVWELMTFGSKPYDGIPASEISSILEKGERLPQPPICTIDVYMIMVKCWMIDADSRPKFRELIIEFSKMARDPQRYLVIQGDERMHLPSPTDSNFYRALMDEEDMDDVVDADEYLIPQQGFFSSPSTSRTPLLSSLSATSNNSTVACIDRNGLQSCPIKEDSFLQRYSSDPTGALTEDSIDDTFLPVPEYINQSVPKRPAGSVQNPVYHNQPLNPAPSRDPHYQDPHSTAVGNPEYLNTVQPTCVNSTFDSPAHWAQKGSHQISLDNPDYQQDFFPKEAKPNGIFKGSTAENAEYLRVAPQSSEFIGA

[8] = biological target: Follistatin-related protein 3 (Homo sapiens) (UniProt O95633); test: FSTL3 binders on small-molecule microarrays, primary screen, biochemical, small-molecule microarray, 635 nm fluorescence (AID 1105); conditions: FSTL3 binding, higher = more signal;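 note: score merges emission near 667 nm and signal to noise per printed spot across three slides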
Sequence of Follistatin-related protein 3 (Homo sapiens) (O95633 whole entry, looked up): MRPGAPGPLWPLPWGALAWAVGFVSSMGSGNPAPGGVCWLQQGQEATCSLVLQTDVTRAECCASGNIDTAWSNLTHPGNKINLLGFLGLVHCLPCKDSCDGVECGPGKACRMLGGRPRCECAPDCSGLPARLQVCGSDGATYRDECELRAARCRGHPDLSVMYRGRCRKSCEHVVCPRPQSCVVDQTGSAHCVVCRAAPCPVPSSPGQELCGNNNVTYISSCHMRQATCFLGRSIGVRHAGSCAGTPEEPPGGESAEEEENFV

[9] = biological target: Dickkopf-related protein 1 (Homo sapiens) (UniProt O94907); test: DKK1 binders on small-molecule microarrays, primary screen, biochemical, small-molecule microarray, 635 nm fluorescence scan (AID 1106); conditions: DKK1 binding, higher = more signal;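 note: score merges emission near 667 nm with signal to noise over three replicate slides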
Sequence of Dickkopf-related protein 1 (Homo sapiens) (O94907 whole entry, looked up): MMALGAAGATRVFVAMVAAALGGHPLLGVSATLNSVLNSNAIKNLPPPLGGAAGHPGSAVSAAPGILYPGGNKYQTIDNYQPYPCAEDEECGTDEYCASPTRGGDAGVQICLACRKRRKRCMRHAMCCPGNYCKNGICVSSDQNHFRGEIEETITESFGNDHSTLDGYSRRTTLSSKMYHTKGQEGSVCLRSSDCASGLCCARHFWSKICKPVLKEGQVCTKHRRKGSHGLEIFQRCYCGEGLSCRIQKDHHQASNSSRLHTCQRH

[10] = tested on: Inhibin beta A chain (activin A); test: INHBA (activin A) binders on microarrays, primary screen, biochemical, small-molecule microarray, 635 nm fluorescence scan (AID 1107); conditions: small-molecule microarray binding, higher = more signal;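 note: mouse activin A protein probed at 4.33 µg/mL on printed slides; score merges bound-protein fluorescence near 667 nm with spot signal-to-noise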
[11] = tested on: Human papillomavirus type 1a protein E7 (residues 44-93); test: HPV1a E7 fragment binders on microarrays, primary screen, biochemical, small-molecule microarray, residues 44-93, 635 nm fluorescence (AID 1108); conditions: small-molecule microarray binding, fluorescence 635 nm; higher = more signal;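 note: E7 fragment applied at 1 µg/mL in TBST for 1 h at 4 C; score combines spot fluorescence with its signal to noise ratio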
[12] = modulators of HCV replicon luciferase signal, primary screen, HCV replication inhibitor project, Huh7 cells, luciferase reporter (AID 1109); conditions: 48 h, higher = more signal;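 note: huh7 hepatoma cells harbouring a luciferase neomycin HCV replicon reporter; luciferase luminescence as measure of HCV replicon replication; test concentration not given here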
[13] = biological target: Left-right determination factor 2 (Homo sapiens) (UniProt O00292); test: LEFTY2 binders on small-molecule microarrays, primary screen, biochemical, small-molecule microarray, 635 nm fluorescence scan (AID 1110); conditions: LEFTY2 binding, higher = more signal
Sequence of Left-right determination factor 2 (Homo sapiens) (O00292 whole entry, looked up): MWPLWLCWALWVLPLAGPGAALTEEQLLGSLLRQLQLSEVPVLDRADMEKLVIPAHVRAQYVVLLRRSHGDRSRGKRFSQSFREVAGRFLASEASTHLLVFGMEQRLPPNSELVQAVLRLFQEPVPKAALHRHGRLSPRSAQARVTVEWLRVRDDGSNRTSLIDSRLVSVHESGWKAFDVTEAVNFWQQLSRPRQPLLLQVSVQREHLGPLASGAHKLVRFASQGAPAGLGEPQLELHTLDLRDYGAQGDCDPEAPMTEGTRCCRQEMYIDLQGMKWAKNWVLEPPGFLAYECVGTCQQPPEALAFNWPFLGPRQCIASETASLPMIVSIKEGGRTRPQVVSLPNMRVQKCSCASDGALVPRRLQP

[14] = biological target: Calmodulin-1 (Homo sapiens) (UniProt P0DP23); test: CALM1 binders on microarrays, EGTA buffer, profiling panel, biochemical, small-molecule microarray, Cy5-labelled CALM1 (AID 1111); conditions: Cy5-CALM1 binding fluorescence, higher = more signal;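 note: labelled calmodulin applied in Tris saline Tween buffer holding calcium plus EGTA and DTT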
[15] = biological target: Calmodulin-1 (Homo sapiens) (UniProt P0DP23); test: calcium-bound CALM1 binders on microarrays, profiling panel, artefact control for SMM control-protein annotation, biochemical, small-molecule microarray, Cy5-labelled CALM1, plus calcium (AID 1112); conditions: Cy5-CALM1 binding fluorescence, higher = more signal;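 note: score merges spot fluorescence with signal to noise from triplicate slides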
[16] = small-molecule microarray binders of probe aWnt5a, primary screen, biochemical, biotinylated probe, 635/667 nm fluorescence (AID 1113); conditions: higher = more signal;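 note: score merges 667 nm fluorescence intensity with signal-to-noise per printed feature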
[17] = small-molecule microarray binders of probe aShh, primary screen, biochemical, biotinylated probe, 635/667 nm fluorescence (AID 1114); conditions: higher = more signal;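 note: probe is biotin-labelled aShh protein from a stem cell growth factor screen; measures binding of labelled protein to compounds printed on the slide; score merges feature fluorescence at 667 nm with signal-to-noise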
[18] = small-molecule microarray binders of probe aNog, primary screen, biochemical, biotinylated probe, 635/667 nm fluorescence (AID 1115); conditions: higher = more signal;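 note: probe is biotinylated aNog protein used at 0.15 µg/mL for 1 h at 4 C; z-score combines 667 nm fluorescence of each spot with its signal to noise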
[19] = biological target: Torsin-1A-interacting protein 1 (Homo sapiens) (UniProt Q5JTV8); test: LAP1 binders from COS7 cell lysate, primary screen, small-molecule microarray, 635/667 nm fluorescence (AID 1116); conditions: COS7-hLAP1 lysate binding, 635 nm fluorescence, higher = more signal
Sequence of Torsin-1A-interacting protein 1 (Homo sapiens) (Q5JTV8 whole entry, looked up): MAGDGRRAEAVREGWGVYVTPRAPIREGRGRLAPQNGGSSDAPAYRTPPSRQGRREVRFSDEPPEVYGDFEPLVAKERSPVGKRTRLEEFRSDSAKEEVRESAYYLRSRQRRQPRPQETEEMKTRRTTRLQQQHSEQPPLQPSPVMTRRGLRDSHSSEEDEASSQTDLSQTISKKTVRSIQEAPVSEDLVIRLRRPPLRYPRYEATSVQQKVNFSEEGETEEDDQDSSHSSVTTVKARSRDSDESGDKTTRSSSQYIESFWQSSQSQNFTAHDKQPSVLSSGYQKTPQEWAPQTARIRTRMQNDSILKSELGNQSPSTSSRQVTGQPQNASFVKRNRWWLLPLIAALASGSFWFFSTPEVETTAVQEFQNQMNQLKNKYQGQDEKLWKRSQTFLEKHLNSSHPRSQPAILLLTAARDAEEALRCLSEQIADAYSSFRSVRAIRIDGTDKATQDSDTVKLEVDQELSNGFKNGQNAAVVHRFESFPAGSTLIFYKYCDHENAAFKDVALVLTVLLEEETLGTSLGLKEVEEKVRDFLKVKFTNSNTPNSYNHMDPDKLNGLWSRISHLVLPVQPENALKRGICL

[20] = biological target: Alpha-bungarotoxin (Bungarus multicinctus) (UniProt P60615); test: alpha-bungarotoxin binders on microarray, profiling panel, artefact control for SMM control protein annotation, biochemical, small-molecule microarray, Alexa647 label, 635/667 nm fluorescence (AID 1117); conditions: alpha-BTX-A647 binding fluorescence, higher = more signal
Sequence of Alpha-bungarotoxin (Bungarus multicinctus) (P60615 whole entry, looked up): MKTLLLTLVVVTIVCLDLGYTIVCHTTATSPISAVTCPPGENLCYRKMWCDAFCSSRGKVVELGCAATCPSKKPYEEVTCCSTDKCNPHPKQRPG

## COC(=O)c1ccc(OC)c(/C=C\CC(CCc2ccccc2)OC(=O)c2ccncc2)c1 (stereo not given)
[1]
  composite z-score: -0.734
[2]
  composite z-score: -0.264
[3]
  composite z-score: 0.705
[4]
  z-score: -0.387 (inactive)
[5]
  composite z-score: 0.253
[6]
  composite z-score: -0.453
[7]
  composite z-score: 0.651
[8]
  composite z-score: 1.37
[9]
  composite z-score: 0.697
[10]
  composite z-score: 1.81
[11]
  composite z-score: -0.0796
[12]
  z-score: -0.578
[13]
  composite z-score: 1.45
[14]
  composite z-score: -1.61
[15]
  composite z-score: -1.72
[16]
  composite z-score: -0.25
[17]
  composite z-score: -0.117
[18]
  composite z-score: -0.385
[19]
  composite z-score: 0.489
[20]
  composite z-score: 1.65

## COC(=O)[C@@]1(Cc2ccc(F)cc2)[C@@H]2[C@@H](CC(=O)[C@H]2CC(=O)C(=O)N2CCCC2)CN1C(=O)c1ccccc1
[1]
  composite z-score: 1.16
[2]
  composite z-score: 0.942
[3]
  composite z-score: 0.807
[4]
  z-score: -0.98 (inactive)
[5]
  composite z-score: 1.11
[6]
  composite z-score: 1.3
[7]
  composite z-score: -0.121
[8]
  composite z-score: 1.02
[9]
  composite z-score: -0.0822
[10]
  composite z-score: 0.85
[11]
  composite z-score: 1.43
[12]
  z-score: -2.01
[13]
  composite z-score: -0.412
[14]
  composite z-score: 2.17
[15]
  composite z-score: 1.01
[16]
  composite z-score: 0.135
[17]
  composite z-score: 0.338
[18]
  composite z-score: 2.34
[19]
  composite z-score: 0.739
[20]
  composite z-score: 1.03

## CN(C)C(=O)[C@@]1(CCC(=O)OC(C)(C)C)COC(c2ccc(OCCCO)cc2)=N1
[1]
  composite z-score: 0.999
[2]
  composite z-score: 0.66
[3]
  composite z-score: 0.945
[4]
  z-score: 0.351 (inactive)
[5]
  composite z-score: 0.625
[6]
  composite z-score: -0.459
[7]
  composite z-score: -0.785
[8]
  composite z-score: -0.326
[9]
  composite z-score: -1.19
[10]
  composite z-score: 0.279
[11]
  composite z-score: 1.08
[12]
  z-score: -0.594
[13]
  composite z-score: -1.04
[14]
  composite z-score: 0.38
[15]
  composite z-score: 0.816
[16]
  composite z-score: -0.127
[17]
  composite z-score: 0.261
[18]
  composite z-score: 1.52
[19]
  composite z-score: 1.54
[20]
  composite z-score: 0.728

Source: PubChem BioAssay
